From PubChem BioAssay
Pf Dd2 growth – qHTS Primary assay for Inhibitors of Plasmodium falciparum Dd2 growth in vitro; AID 1347417, 2020; 4.3% of 120,000 active; P. falciparum Dd2 growth, SYBR Green, 72 h; Potency, µM (titrated, usually from 28.9 µM), usual class: inhibitors; active = well fitted inhibition curve with a large enough effect; note: nearly all actives have a fitted effect of over 65% in size
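Infected erythrocytes (Dd2, 0.3% parasitemia, 2.5% hematocrit final) are added to compound in RPMI-1640/Albumax II medium, grown 72 h at 37C in low oxygen, then lysed with saponin/Triton-X containing SYBR Green and read by fluorescence.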
Numbers stand for hits; . = inactive; [ ] = dose if it differs, or a comment. This is one part of a sample in which hits are shown more often than they occur.

SMILES	Pf Dd2 growth
COc1cc(CN2CCCC(c3[nH]ccc3C(N)=O)C2)ccc1F (configuration not stated)	.
O=C(c1cccc(-c2ncc[nH]2)c1)N1CCCC(O)(CN2CCCC2)C1 (configuration not stated)	.
Cc1ccsc1C(=O)N1CCN(c2cc(-c3cccs3)[nH]n2)CC1	.
Cc1c(C(=O)Nc2cccc(C(F)(F)F)c2)sc2nc3n(c(=O)c12)CCCC3	10µM
CCOc1ccccc1C(=O)NCC(c1cccs1)S(=O)(=O)c1ccc(F)c(C)c1 (configuration not stated)	.
O=C(NCc1ccc(Cl)cc1)C(=O)NCC(c1cccs1)S(=O)(=O)c1ccc(Cl)cc1 (configuration not stated)	.
COc1cccc(CN2C(=O)OC3(CCN(Cc4ccncc4)CC3)C2(C)c2cccnc2)c1 (configuration not stated)	.
Cc1ccc(CNC(=O)c2cc3c(N(C)Cc4ccccc4)nc(C)cn3n2)cc1	.
Cn1ccc(C(=O)N2CCCC(CCc3ccccc3C(F)(F)F)C2)n1 (configuration not stated)	.
O=C(COc1ccc(-c2nnc3n2CCCC3)cc1)Nc1ccccc1	7.9µM
COc1ccc(-c2cc(N3CCCC(NC(=O)c4ccncc4)C3)n[nH]2)cc1 (configuration not stated)	.
O=C1CCN(S(=O)(=O)c2ccccc2)CCCN(C(=O)c2ccoc2)CCN1	.
COc1ccccc1C(=O)NC[C@H]1Cn2c(-c3ccc4c(c3)OCCO4)cnc2CO1	.
Clc1ccc(-c2nnn3c2nc(NC2CCCCC2)c2ccccc23)cc1	.
O[C@@H]1CCN(c2nccc(C3(c4ccccc4Cl)CCNCC3)n2)C1	.
Cc1cc(C)cc(NC(=O)c2nnn(Cc3cccc(Br)c3)c2N)c1	.
CCC1Oc2ccc(NC(=O)Cc3ccc(F)cc3)cc2CN(Cc2ccc(OC)cc2)C1=O (configuration not stated)	.
COc1cc(C(=O)N2CCCN(c3cc(-c4ccc(C)c(C)c4)[nH]n3)CC2)cc(OC)c1OC	.
O=C(c1cccc(C(F)(F)F)c1)N1CCC(c2nn(-c3ccc(Cl)cc3)c(=O)[nH]2)CC1	.
Cn1nc(C(=O)N2CCc3nn(CC#N)c(=O)n3CC2)c2ccccc21	.
Cc1ccc(Cn2c3ccccc3c3cnn(CC(=O)Nc4cc(Cl)ccc4C)c(=O)c32)cc1	.
COc1ccc(-c2nn(-c3ccccc3)cc2C(=O)Nc2ccccc2OC)cc1	.
CC1=C[C@@H](CNC(=O)c2cccnc2)[C@H](C(C)C)C[C@H]1CC(=O)NC1CCCC1	.
CCN1CCN(c2ccc(NS(=O)(=O)c3c(C)nc4sccn4c3=O)cc2Cl)CC1	.
O=C(Nc1ccccc1F)N1CCC(N2C(=O)C3(CCCCC3)C2c2ccncc2)CC1 (configuration not stated)	4.47µM
SMILES	Pf Dd2 growth
CCc1ccc(-n2c(=O)c3c4c(sc3n(CC(=O)c3ccc(Br)cc3)c2=O)CCC4)cc1	.
COc1ccc([C@H]2C[C@@H](O)[C@@H](O)[C@@H]2NCc2cccc(C#N)c2)cc1	.
CC(C)(C)c1ccc(CSC2=Nc3ccccc3C3=NC(CC(=O)NCc4cccs4)C(=O)N23)cc1 (configuration not stated)	.
O=C(c1cccc(Cl)c1)N1CCC(N2CC3CCCN3C2=O)CC1 (configuration not stated)	.
CC(C)(C)c1ccc(NC(=O)O[C@@H]2CO[C@H]3[C@@H]2OC[C@@H]3Nc2nccc(-c3cccs3)n2)cc1	.
CCCCN(CCCC)CCCNC(=O)c1cc(-c2ccc(Cl)s2)nc2ccccc12	5.62µM
O=C(Nc1cccc(F)c1)N1C[C@@H]2C[C@H](C1)c1c(-c3ccc(Cl)cc3)ccc(=O)n1C2	.
O=C(NCc1cc(F)ccc1F)C1CCN(C(=O)c2ncn3c2COC(c2ccc(F)cc2)C3)CC1 (configuration not stated)	.
CCn1nccc1C(=O)N1CCC2(CC1)CC(N(C(=O)c1ccccc1)C1CC1)CCO2 (configuration not stated)	.
COc1ccc([C@H]2C[C@@H](O)[C@@H](O)[C@@H]2NCc2cccc(C(F)(F)F)c2)cc1	8.91µM
O=C(c1ccccc1)N1CCC(Oc2nccnc2N2CCOCC2)C1 (configuration not stated)	.
COc1cc(=O)n2c(c1C(=O)Nc1ccccc1C)CCCC2	.
COc1ccc(Br)cc1CNC(=O)CSc1n[nH]c(-c2ccccc2)n1	.
Cc1[nH]cnc1CN1CCCC(C(=O)Nc2ccc(-c3cccc(F)c3)cc2)C1 (configuration not stated)	10µM
O=C(c1cc2n(n1)CC(c1ccc(Br)cc1)OC2)N1CCOCC1 (configuration not stated)	.
COc1ccc(OC)c(NC(=O)C2CCCN(S(=O)(=O)c3c(C)nn(C)c3C)C2)c1 (configuration not stated)	.
O=C(Nc1ccc(F)cc1F)N1CCOC[C@H](Oc2ccc(C(F)(F)F)cn2)C1	.
O=C(Nc1ccc2c(c1)OCCO2)N1CCC2(CC1)CC(N1CCCC1)CCO2 (configuration not stated)	.
COc1ccc(-c2cc3c(=O)n(CCNC(=O)c4cccc(N(C)C)c4)ccn3n2)cc1	.
Cc1cc(C)c(Cn2c3ccccc3c3cnn(CC(=O)NC4CCCCCC4)c(=O)c32)c(C)c1	.
COc1ccc(CCN2CCC(CN(C)C(=O)C3CCCCO3)CC2)cc1 (configuration not stated)	.
COc1ccc(-c2cc(OC(=O)c3ccc(F)cc3)c3c(C)oc(C)c3c(=O)c2)cc1OC	10µM
CCCn1c2ccccc2c2cnn(CC(=O)N3CCCC(C)C3)c(=O)c21 (configuration not stated)	.
CCN1CCC(N(Cc2ccc(F)cc2)C(=O)Nc2cccc(C(F)(F)F)c2)CC1	13µM
COc1ccc(-c2nc3c(c(=O)[nH]2)CCN(S(=O)(=O)C2CC2)C3)cc1	.
SMILES	Pf Dd2 growth
O=C(NCc1cccc(Br)c1)c1ccc(NC(=O)N2CCCCc3ccccc32)cc1	.
CCCc1cc(=O)oc2c3c(ccc12)OCN(Cc1ccc(OC)cc1)C3	10µM
COc1ccc(-c2cc3ccc(O)c(CN4CCC(C)CC4)c3oc2=O)cc1OC	2.5µM
O=C(c1cccc(Cl)c1)N1CCC(c2nc3c(nnn3Cc3ccc(F)cc3F)c(=O)[nH]2)CC1	2µM
COc1ccc(-c2c(C)c3ccc(O)c(CN4CCOCC4)c3oc2=O)cc1OC	.
CNC(=O)[C@H]1C[C@H](Oc2ccccc2)CN1C(=O)c1cc(F)ccc1F	.
CN(Cc1ccccc1)Cc1cn([C@H]2CO[C@H]3[C@@H]2OC[C@@H]3NC(=O)CCC(=O)O)nn1	.
CN1CCN(C(=O)Cc2c[nH]c3ncc(-c4cccc(O)c4)cc23)CC1	.
COC(=O)c1ccccc1NC(=O)Cn1c(=O)n(-c2ccc(Cl)cc2)c(=O)c2c(C)c(C)sc21	.
O=C(c1cn2ccccc2n1)N1C[C@@H](CO)[C@H](c2ccccn2)C1	.
O=C(c1ccncc1)N1CCC2(CCCCO2)CC1	.
CN(C)C(=O)c1cccnc1OC1CCNCC1	.
COCc1nc(C2CCCN(C(=O)Nc3cc(C)cc(C)c3)C2)no1 (configuration not stated)	.
CCOC(=O)C1CCCN(C(=O)Cn2ncc3c4ccccc4n(Cc4ccccc4)c3c2=O)C1 (configuration not stated)	.
CC(=O)N1c2ccc(S(=O)(=O)NCCc3cccc(C)c3)cc2CC1C (configuration not stated)	.
O=C(NCc1ccccc1Cl)c1c2c(nc3ccccc13)C(=O)N(C1CCCCC1)C2	.
CNC(=O)N1CCC(C2CCN(C(=O)c3ccccc3OC(F)(F)F)C2)CC1 (configuration not stated)	.
COc1cc(C(=O)NC2CCCc3c2[nH]c2c(Cl)cccc32)cc(OC)c1OC (configuration not stated)	1µM
